Reference: PubChem BioAssay (Tox21)
Values joined by “and” are separate entries in the source; they are usually repeats but may differ in a detail not shown here. Equal values may be shown once. Unmarked numbers belong to inactive results. Records with an inconclusive call do not appear. Active and inactive are the calls of the source. Calls follow the shape of the dose curve; as a rule, active = well fitted curve in the direction sought with a large enough effect in the repeat runs; inconclusive = weak or mixed curves; inactive = no such curve, though single readings can be large; an effect the other way counts as inactive or inconclusive.

Legend:
[1] = Caspase-3/7 induction in CHO-K1 cells by small molecules, qHTS cell viability counter screen (AID 1346979); also: nearly all actives have a fitted effect of over 35% in size; also: potency is read from the fitted curve at half-maximal effect
How it was run: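 Wild-type CHO-K1 cells were seeded at 1,500 per well, rested 5hr at 37 C, then exposed to compounds in DMSO. After 16hr, CellTiter-Fluor reagent was added and fluorescence read 1hr later as the viability measure.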

[2] = Caspase-3/7 induction in CHO-K1 cells by small molecules, qHTS assay (AID 1346980); also: nearly all actives have a fitted effect of over 15% in size; also: potency is read from the fitted curve at half-maximal effect
How it was run: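 Wild-type cells were seeded at 1,500 per well and settled 5 hr at 37 C, 5% CO2, then exposed to DMSO-dissolved compounds for 17 hr. Caspase-Glo 3/7 reagent was added, and luminescence was read after 30min at room temperature.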

[3] = Caspase-3/7 induction in HepG2 cells by small molecules, qHTS cell viability counter screen (AID 1346981); also: nearly all actives have a fitted effect of over 30% in size; also: potency is read from the fitted curve at half-maximal effect; as to activity change, negative = cytotoxicity: series mostly up to about 92 µM
How it was run: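 After a 5-hr attachment period at 37 C and 5% CO2, wild-type HepG2 cells received compounds in DMSO. Sixteen hours later CellTiter-Fluor was dispensed and the fluorescent signal quantified after a further hour.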

[4] = target: Nuclear receptor subfamily 1 group I member 2 (Homo sapiens) (UniProt O75469); assay: Human pregnane X receptor (PXR) small molecule agonists, qHTS assay (AID 1346982); also: nearly all actives have a fitted effect of over 35% in size; also: potency is read from the fitted curve at half-maximal effect
Chain of Nuclear receptor subfamily 1 group I member 2 (Homo sapiens) (O75469 whole entry, looked up): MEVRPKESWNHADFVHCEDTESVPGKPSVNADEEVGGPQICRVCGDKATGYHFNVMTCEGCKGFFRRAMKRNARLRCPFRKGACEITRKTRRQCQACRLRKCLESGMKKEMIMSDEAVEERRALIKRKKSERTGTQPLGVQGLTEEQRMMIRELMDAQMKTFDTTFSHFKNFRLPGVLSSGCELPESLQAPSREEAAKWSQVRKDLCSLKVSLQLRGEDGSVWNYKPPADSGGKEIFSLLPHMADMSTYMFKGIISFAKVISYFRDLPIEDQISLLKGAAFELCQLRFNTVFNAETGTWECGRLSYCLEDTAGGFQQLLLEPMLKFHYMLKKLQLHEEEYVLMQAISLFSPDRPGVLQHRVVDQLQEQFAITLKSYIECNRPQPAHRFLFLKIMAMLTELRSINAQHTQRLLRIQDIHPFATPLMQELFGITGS
How it was run: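 Tox21 qHTS; PXR-Luc HepG2; compounds pinned from DMSO; 24 hr, 37 C; ONE-Glo luciferase detection, 30 min room temperature.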

[5] = target: Cytochrome P450 2C9 (Homo sapiens) (UniProt P11712); assay: Cytochrome P450 Family 2 Subfamily C Member 9 (CYP2C9) small molecule antagonists: luciferase reporter qHTS assay (AID 1671198); also: nearly all actives have a fitted effect of over 50% in size; also: potency is read from the fitted curve at half-maximal effect; as to activity change, negative = inhibition: series mostly up to about 120 µM
Chain of Cytochrome P450 2C9 (Homo sapiens) (P11712 whole entry, looked up): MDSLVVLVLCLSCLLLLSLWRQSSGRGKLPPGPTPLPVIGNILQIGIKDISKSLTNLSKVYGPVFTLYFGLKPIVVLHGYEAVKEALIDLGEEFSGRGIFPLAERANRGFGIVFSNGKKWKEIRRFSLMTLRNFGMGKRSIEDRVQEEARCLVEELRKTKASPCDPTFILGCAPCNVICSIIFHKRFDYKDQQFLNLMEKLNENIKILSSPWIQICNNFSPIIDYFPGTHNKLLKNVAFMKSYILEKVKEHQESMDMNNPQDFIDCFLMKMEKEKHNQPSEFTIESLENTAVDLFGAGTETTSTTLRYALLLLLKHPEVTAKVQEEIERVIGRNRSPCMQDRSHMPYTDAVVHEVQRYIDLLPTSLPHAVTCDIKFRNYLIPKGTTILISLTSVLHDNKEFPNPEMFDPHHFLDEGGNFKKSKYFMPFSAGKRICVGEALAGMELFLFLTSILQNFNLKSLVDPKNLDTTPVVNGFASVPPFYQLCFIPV
How it was run: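 CYP2C9 activity was measured with a P450-Glo proluciferin substrate. Enzyme–substrate mix was held with compound for 10 min at room temperature, then NADPH regeneration solution was added for 1 h at 37C. Luciferin product was read as luminescence.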

[6] = target: Cytochrome P450 2D6 (Homo sapiens) (UniProt P10635); assay: Cytochrome P450 Family 2 Subfamily D Member 6 (CYP2D6) small molecule antagonists: luciferase reporter qHTS assay (AID 1671196); also: nearly all actives have a fitted effect of over 50% in size; also: potency is read from the fitted curve at half-maximal effect; as to activity change, negative = inhibition: series mostly up to about 120 µM
Chain of Cytochrome P450 2D6 (Homo sapiens) (P10635 whole entry, looked up): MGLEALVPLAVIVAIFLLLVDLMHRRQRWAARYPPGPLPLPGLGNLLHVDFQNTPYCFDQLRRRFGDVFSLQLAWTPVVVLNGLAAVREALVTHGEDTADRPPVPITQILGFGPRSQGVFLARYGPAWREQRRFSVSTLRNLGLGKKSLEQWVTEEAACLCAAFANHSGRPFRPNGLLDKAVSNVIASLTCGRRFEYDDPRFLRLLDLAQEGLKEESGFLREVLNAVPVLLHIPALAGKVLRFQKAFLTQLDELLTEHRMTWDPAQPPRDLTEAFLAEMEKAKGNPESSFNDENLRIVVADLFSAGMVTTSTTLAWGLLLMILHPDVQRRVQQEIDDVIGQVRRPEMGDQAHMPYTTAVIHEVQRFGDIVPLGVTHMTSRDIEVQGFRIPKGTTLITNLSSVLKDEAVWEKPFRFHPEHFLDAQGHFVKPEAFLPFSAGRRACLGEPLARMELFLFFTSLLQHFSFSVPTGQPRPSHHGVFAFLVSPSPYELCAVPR
How it was run: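 Room-temperature luminescent CYP2D6 activity assay: compound preincubated 10 min with enzyme–substrate mix, NADPH-initiated reaction 1 h, detection reagent 20 min before reading.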

[7] = target: Cytochrome P450 2C19 (Homo sapiens) (UniProt P33261); assay: Cytochrome P450 Family 2 Subfamily C Member 19 (CYP2C19) small molecule antagonists: luciferase reporter qHTS assay (AID 1671197); also: nearly all actives have a fitted effect of over 65% in size; also: potency is read from the fitted curve at half-maximal effect; as to activity change, negative = inhibition: series mostly up to about 120 µM
Chain of Cytochrome P450 2C19 (Homo sapiens) (P33261 whole entry, looked up): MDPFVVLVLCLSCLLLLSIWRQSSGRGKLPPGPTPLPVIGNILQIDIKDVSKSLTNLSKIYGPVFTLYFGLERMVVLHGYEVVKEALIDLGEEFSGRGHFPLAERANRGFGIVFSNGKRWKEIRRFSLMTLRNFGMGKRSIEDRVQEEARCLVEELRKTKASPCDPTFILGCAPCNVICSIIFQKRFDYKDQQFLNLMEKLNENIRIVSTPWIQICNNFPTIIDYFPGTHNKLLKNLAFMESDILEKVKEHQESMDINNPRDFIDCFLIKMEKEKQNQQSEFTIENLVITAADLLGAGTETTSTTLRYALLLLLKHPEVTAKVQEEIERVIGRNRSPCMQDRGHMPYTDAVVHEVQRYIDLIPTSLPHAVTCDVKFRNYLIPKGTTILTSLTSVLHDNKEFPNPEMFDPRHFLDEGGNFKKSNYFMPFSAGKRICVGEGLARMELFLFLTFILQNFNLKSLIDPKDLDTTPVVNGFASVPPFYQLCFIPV
How it was run: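 P450-Glo CYP2C19 system: enzyme-substrate mix with compound 10 min at room temperature, then NADPH regeneration solution, 1 h at 37C. Proluciferin-to-luciferin conversion detected by luminescence after 20 min with detection reagent; ketoconazole as positive control.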

[8] = target: Nuclear receptor subfamily 1 group I member 2 (Rattus norvegicus) (UniProt Q9R1A7); assay: Rat pregnane X receptor (rPXR) activation by small molecules, qHTS assay (AID 1346983); conditions: rPXR luciferase reporter cells, One-Glo luminescence, 24 h; max activation: active compounds read high; also: nearly all actives have a fitted effect of over 20% in size
Chain of Nuclear receptor subfamily 1 group I member 2 (Rattus norvegicus) (Q9R1A7 whole entry, looked up): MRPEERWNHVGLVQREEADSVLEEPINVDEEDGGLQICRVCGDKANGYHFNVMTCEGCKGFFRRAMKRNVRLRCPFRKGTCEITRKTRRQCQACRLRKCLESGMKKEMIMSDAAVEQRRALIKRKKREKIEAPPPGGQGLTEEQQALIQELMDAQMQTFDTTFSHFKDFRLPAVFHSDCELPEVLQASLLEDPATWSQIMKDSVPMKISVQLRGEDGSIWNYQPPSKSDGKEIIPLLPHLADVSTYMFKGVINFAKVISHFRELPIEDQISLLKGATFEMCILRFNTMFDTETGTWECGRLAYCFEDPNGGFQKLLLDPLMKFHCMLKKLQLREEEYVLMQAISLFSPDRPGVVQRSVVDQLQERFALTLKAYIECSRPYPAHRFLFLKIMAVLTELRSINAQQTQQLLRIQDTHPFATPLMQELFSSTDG
How it was run: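 Cell-based rPXR luciferase reporter assay, 2,000 cells per well, rested 5hr at 37 C before compound addition in DMSO, then 24 hr at 37 C. One-Glo reagent was added and luminescence read after 30 min at room temperature.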

[9] = target: Nuclear receptor subfamily 1 group I member 2 (Homo sapiens) (UniProt O75469); assay: CYP3A4 induction through human pregnane X receptor (PXR) by small molecules, qHTS assay (AID 1346984); also: nearly all actives have a fitted effect of over 40% in size
How it was run: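 Cells (DPX-2; HepG2 with PXR element plus CYP3A4-promoter luciferase) settled 5hr, then were treated 24hr at 37C. A 3hr, 3uM-final Luciferin-IPA step preceded luminescence measurement with One-Glo.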
% is scaled to controls: 0 for no effect and ±100 for the full control effect.

In the case of c1cc(OCC2CO2)cc(OCC2CO2)c1 (stereo unspecified), the Potency [1] is reported as 60.6 µM (active), the Potency [2] is reported as “inactive” and the Potency [3] is reported as 60.6 µM (active). The Potency [4] was 21.5 µM (active) and the Potency [5] was 39.6 µM (active).
For CCCCCCCOC(=O)c1ccc(O)cc1, the Potency [1] was 61.2 µM (active) and 61.1 µM (active), the Potency [2] was “inactive” and the Potency [3] was “inactive”. The Potency [4] was 61.1 µM (active), the Potency [6] was 71 µM (active) and the Potency [7] was 7.1 µM (active) and 20 µM (active). The Potency [5] was 35.6 µM (active) and 39.9 µM (active).
For CCCCCCCCCCCCCC[n+]1ccccc1, the Potency [1] was 27.3 µM (active), the Potency [2] was “inactive” and the Potency [3] was 27.3 µM (active). The Potency [4] was 8.63 µM (active) and the Potency [6] was 1.78 µM (active).
For CCCCCCCCCCCCCCCCCO, the activity change, negative = cytotoxicity [1] was 11.2% [at 19 µM], the caspase-3/7 activation [2] was 1.08% [at 19 µM] and the activity change, negative = cytotoxicity [3] was 9.49% [at 19 µM]. For the same compound, the activation [4] was 4.62% [at 19 µM], the activity change, negative = inhibition [6] was -4.81% [at 23.6 µM] and the activity change, negative = inhibition [7] was -5.64% [at 23.6 µM]. It also gave an activity change, negative = inhibition [5] of -2.94% [at 23.6 µM].
In the case of O=C(c1ccccc1)c1cc(Cl)ccc1O, the Potency [1] is reported as “inactive”, the Potency [2] is reported as “inactive” and the Potency [3] is reported as “inactive”. For the same compound, the Potency [6] was 37.9 µM (active), the Potency [7] was 1.9 µM (active) and the Potency [5] was 33.8 µM (active).
CCC(=O)CC(C)CC (stereo unspecified) showed an activity change, negative = cytotoxicity [1] of 4.19% [at 0.349 µM], a caspase-3/7 activation [2] of 0.142% [at 0.349 µM] and an activity change, negative = cytotoxicity [3] of 6.32% [at 0.349 µM]. For the same compound, the activation [4] was 2.33% [at 0.349 µM], the activity change, negative = inhibition [6] was -13% [at 0.435 µM] and the activity change, negative = inhibition [7] was -5.38% [at 0.435 µM]. It also gave an activity change, negative = inhibition [5] of -10.1% [at 0.435 µM].
For CC(=O)O[C@@H]1C[C@@H]2CC[C@@]1(C)C2(C)C, the Potency [1] was “inactive”, the Potency [2] was “inactive” and the Potency [3] was “inactive”. For the same compound, the Potency [4] was “inactive”, the Potency [6] was “inactive” and the Potency [7] was “inactive”. The Potency [5] was “inactive”.
With CO[Si](CCCNCCNCCN)(OC)OC the Potency [1] was “inactive”, the Potency [2] was “inactive” and the Potency [3] was “inactive”. The Potency [4] was “inactive”, the Potency [6] was “inactive” and the Potency [7] was “inactive”. The Potency [5] was “inactive”.
With CNC(=O)c1cc(Oc2ccc(NC(=O)Nc3ccc(Cl)c(C(F)(F)F)c3)cc2)ccn1 the Potency [1] was 26.6 µM (active), the Potency [2] was “inactive” and the Potency [4] was “inactive”. The max activation [8] was -24.5%, the Potency [7] was 27.5 µM (active) and the Potency [5] was 17.4 µM (active).
With CCCCCCCC/C=C\CCCCCCCC(=O)NCc1ccc(O)c(OC)c1 the Potency [1] was “inactive”, the Potency [2] was “inactive” and the Potency [3] was “inactive”. For the same compound, the Potency [4] was “inactive”, the max activation [8] was -4.67% and the Potency [9] was “inactive”. The Potency [7] was 15.5 µM (active).
In the case of CCN=c1cc2oc3cc(NCC)c(C)cc3c(-c3ccccc3C(=O)OCC)c-2cc1C, the Potency [1] is reported as 965 nM (active) and 611 nM (active), the Potency [2] is reported as 43.1 µM (active) and 48.6 µM (active) and the Potency [3] is reported as 2.72 µM (active) and 7.7 µM (active). The Potency [4] was 2.42 µM (active) and 1.72 µM (active), the Potency [6] was 17.8 µM (active) and 20 µM (active) and the Potency [7] was 7.94 µM (active) and 10 µM (active). For the same compound, the Potency [5] was 7.94 µM (active) and 12.6 µM (active).
